p97 ATPase inh: human p97 ATPase inhibition; P55072; recombinant p97 ATPase, Kinase-Glo ATP luminescence, 3 h; inhibition, % at 8 µM; actives 0.42% (n = 220,000); AID 1481; in the data active = inhibition above about 15%;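 note: 0% = DMSO vehicle and 100% = wells lacking enzyme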
ROMK primary: modulates human ROMK potassium channel activity; P48048; Tet-inducible ROMK, thallium flux fluorescence; actives lie on both sides; B-score at 10 µM; actives 2% (n = 130,000); AID 1918;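 active = signal ratio slope over the read window, or its plate-corrected B-score, at least 3 SD from the plate mean, either direction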;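 note: B-score of the F/F0 ratio slope over 7 to 12 s after thallium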
Target sequence (P48048 whole entry, looked up): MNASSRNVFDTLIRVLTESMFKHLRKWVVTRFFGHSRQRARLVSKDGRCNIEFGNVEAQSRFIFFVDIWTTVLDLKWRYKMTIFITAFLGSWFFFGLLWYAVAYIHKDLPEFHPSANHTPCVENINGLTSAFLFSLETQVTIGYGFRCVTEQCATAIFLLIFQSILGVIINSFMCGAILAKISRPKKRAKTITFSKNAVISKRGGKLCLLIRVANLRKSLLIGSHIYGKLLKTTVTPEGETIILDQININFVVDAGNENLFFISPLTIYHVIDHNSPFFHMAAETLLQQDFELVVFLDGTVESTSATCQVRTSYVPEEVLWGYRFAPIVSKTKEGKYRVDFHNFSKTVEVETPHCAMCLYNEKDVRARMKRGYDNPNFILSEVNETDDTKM
L major viab: reduces viability of Leishmania major promastigotes | inhibition, % at 10 µM | AID 1063 | resazurin fluorescence viability | actives 9% (n = 200,000); in the data active = inhibition above about 50%;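 note: promastigotes grown with compound for 44 hours at 28 °C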
PTEN del growth: growth suppressors of cells with PTEN tumor suppressor deletion | actives 1.2% (n = 140,000) | AID 827 | HCT116 PTEN-null viability, CellTiter-Glo, 60 h; hits give low values | viability, % at 10 µM;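 active = viability at or below a set limit, 4 SD under the median of all tested compounds, cut at about 3.7% in these data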;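 note: PTEN knockout HCT116 line with beta catenin targeted HCT116 as companion control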
INS promoter inh: TRM-6 insulin promoter activity inhibition | AID 1273 | inhibition, % at 2 µM | actives 0.9% (n = 130,000) | TRM-6 cells (human fetal islet line), insulin promoter-eGFP reporter, imaging; reporter expression induced with tamoxifen;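 active = inhibition above the mean plus 3 SD, with well images judged a real hit on visual review, cut at about 60% in these data, passing the limit was not always enough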
HCT116 bCat-KO: beta-catenin-lacking colon tumor cell growth suppression; HCT116 beta-catenin knockout viability, CellTiter-Glo, 60 h; hits give low values; viability, % at 10 µM; actives 1.5% (n = 140,000); AID 818;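 active = viability at or under a set limit, the compound median less 4 SD, cut at about 6% in these data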;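 note: 0% = Hyamine 1622 control at 20 µM and 100% = untreated cell control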
* = called active by the depositor; x = no result shown. An excerpt weighted towards active compounds, which were near 10% of everything screened.

SMILES	p97 ATPase inh	ROMK primary	L major viab	PTEN del growth	INS promoter inh	HCT116 bCat-KO
c1ccc(Nc2nc(N3CCOCC3)nc(N3CCOCC3)n2)cc1	6.2	-0.513	-0.5	66.8	x	62.2
CCOC(=O)N1CCN(C(=O)CN(Cc2ccc(Cl)cc2)S(=O)(=O)c2ccc(C)cc2)CC1	0.2	-1.41	92.9*	86.7	11.1	91.9
O=C(Nc1ccccc1)C1=C[C@H](C2CCCCC2)C[C@H](OCc2ccc(CO)cc2)O1	-0.7	x	38.4	x	x	x
Cc1ccccc1Nc1nc(CSc2nnnn2-c2ccccc2)cs1	2.5	0.162	12.9	90.2	68.6*	117.6
COC(=O)c1ccc2c(=O)n(CCN3CCOCC3)c(SCC(=O)NCc3ccccc3)nc2c1	-0.8	0.338	9.7	x	37.5	x
Cc1cc(C)cc(N2C(=O)CSC2c2ccccn2)c1 (centres undefined)	0.5	x	2.2	x	x	x
COc1ccc(CNCC(O)COCc2cccs2)cc1 (centres undefined)	1.6	x	88.2*	109.8	-29.8	91.1
CN=c1scc(-c2ccc(F)cc2)n1/N=C/c1ccc(O)c(O)c1	5.0	0.632	100.0*	x	-40.5	x
Cc1ccc2c(c1)cc(CN(Cc1cccnc1)C(=O)NCc1ccccc1)c1nnnn12	0.1	x	99.5*	79.8	-21.1	80.8
O=C(NC(=S)Nc1ccc(N2CCOCC2)cc1)c1cncc(Br)c1	-5.2	0.258	-2.5	101.1	66.7*	102.3
Cc1ccc(NC(=O)NNS(=O)(=O)c2ccc(Br)cc2)cc1	2.2	x	-5.8	99.2	3.6	96.3
Nn1c(SCC(=O)NC2CCCc3ccccc32)nnc1-c1ccc(Cl)cc1Cl (centres undefined)	-1.4	x	-4.7	94.3	x	85.8
CCOc1cc(CNc2ccc(O)cc2)cc(Br)c1OCc1ccccc1F	8.0	x	80.4*	5.2	8.3	4.0*
O=C(NC(Nc1nc2ccc([N+](=O)[O-])cc2s1)(C(F)(F)F)C(F)(F)F)c1cccnc1	2.5	-1.59	20.9	3.0*	-2.9	2.2*
Cc1ccc(C(C(=O)Nc2ccc3c(c2)OCO3)N(C)C(=O)/C=C\c2ccc3c(c2)OCO3)cc1 (centres undefined)	-1.6	0.0524	87.0*	91.8	13.3	90.0
CCCN(CCC)S(=O)(=O)c1ccc(C(=O)Nc2nc(-c3ccccc3)c(C(=O)OCC)s2)cc1	-0.8	x	32.8	79.9	x	76.2
CCN(CC)C(=O)c1sc(NC(=O)c2ccc(OC)c([N+](=O)[O-])c2)c(C#N)c1C	4.2	0.463	-5.3	95.6	-17.6	88.1
CCOC(=O)c1c(NC(NC(=O)C(C)C)C(Cl)(Cl)Cl)sc2c1CCC2 (centres undefined)	-1.1	-1.4	86.0*	64.9	-16.7	72.1
Cc1ccc(NC(=O)c2ccc(NCC3CCCO3)c([N+](=O)[O-])c2)cc1Cl (centres undefined)	7.1	-2.28	-2.0	49.1	44.4	55.4
O=C(c1cc(N2C(=O)C3C4CCC(C4)C3C2=O)ccc1Cl)N1CCN(c2ccccc2F)CC1 (centres undefined)	-0.3	-0.823	75.1*	85.6	-27.0	85.3
Cc1ccc([N+](=O)[O-])cc1NC(=O)CN(C1CCCCC1)S(=O)(=O)c1ccc(Cl)cc1	-1.7	x	73.3*	61.4	x	65.5
O=C(NCCSc1c[nH]c2ccccc12)c1ccc2c(c1)OCO2	-2.7	-0.256	3.0	x	26.8	x
CN(Cc1ccccc1)CC(O)COc1ccc(CNCCc2ccncc2)cc1 (centres undefined)	-5.3	-0.12	90.0*	x	x	x
O=C(CCN1CCOCC1)NNC(=S)NC(=O)c1ccc(Br)cc1	1.9	0.298	-4.8	x	57.1	x
CC(C)(C)NCc1cc(Br)ccc1OCc1cccs1	4.5	x	21.1	78.2	x	67.8
SMILES	p97 ATPase inh	ROMK primary	L major viab	PTEN del growth	INS promoter inh	HCT116 bCat-KO
COc1ccc(C(=O)N/C(=C/c2ccco2)C(=O)NC2CCS(=O)(=O)C2)cc1 (centres undefined)	1.9	x	-1.6	x	7.1	x
O=C(NC(Cc1ccccc1)C(=O)O)/C(=C/c1ccc(F)cc1)NC(=O)c1ccccc1 (centres undefined)	-0.9	x	-5.5	91.8	x	89.2
C#CCSc1n[nH]c(=O)n1-c1cccc(C(F)(F)F)c1	0.5	x	x	x	x	x
CCOc1ccc(/C=N/NC(=O)CNC(=O)c2ccc(S(=O)(=O)N3CCOCC3)cc2)cc1	2.0	1.15	7.0	x	x	x
Cc1ccc(-n2cc(CN3CCC(O)(c4ccccn4)CC3)c(-c3ccc(F)cc3)n2)cc1	4.3	-0.17	72.6*	x	x	x
O=C(CCSc1ccccc1Cl)Nc1cccc([N+](=O)[O-])c1	0.6	-0.54	4.9	86.2	6.2	95.8
Cc1ccc(S(=O)(=O)/N=c2\ccc(Cl)cn2C(F)F)cc1	2.2	0.277	-5.2	x	6.2	x
CSc1nc(-c2ccc(F)cc2)cc(=O)[nH]1	4.2	0.0347	-8.6	100.3	21.4	94.3
Cc1ccc(Oc2nc(-c3cccnc3)nc3ccccc23)c([N+](=O)[O-])n1	4.0	0.0488	18.5	x	22.2	x
Cc1ccc(S(=O)(=O)NC2c3cccc4cccc(c34)C2Sc2nc(C)cc(C)n2)cc1 (centres undefined)	-2.1	-0.939	13.3	69.9	-21.4	78.2
CON/C=N/C(=S)Nc1ncc(C(F)(F)F)cc1Cl	0.1	5.37*	-3.0	x	x	x
Cc1cccc(NC(=O)/C(C#N)=C\c2cc(C)n(-c3ccc(C(=O)O)cc3)c2C)c1	3.6	-0.699	-8.4	x	-21.1	x
CCCc1c(C)[nH]c2ccc(C(=O)O)cc2c1=S	8.8	0.873	x	x	x	x
CCCOC(=O)c1cc(-c2ccc(/C=C3/C(=O)N(C)C(=O)C(C#N)=C3C)o2)ccc1Cl	1.3	x	3.7	x	-44.8	x
CCn1c(NCc2cc(Br)ccc2NS(=O)(=O)c2ccc(C)cc2)nc2ccccc21	0.8	x	99.5*	28.9	-37.1	61.9
CN(C(=O)Cn1cccc1C1=NC(c2ccccc2)CO1)c1ccccc1 (centres undefined)	2.6	0.0386	5.1	x	-54.5	x
COc1ccc(NC(=O)c2ccccc2C)c(OC)c1	5.3	x	-2.5	100.7	-25.0	89.7
COc1cc2c(cc1OC)CN(C(=O)c1cccc([N+](=O)[O-])c1)CC2	2.6	-1.76	x	x	x	x
Cc1ccc2c(c1)c(N=NC(N)=S)c(O)n2Cc1ccccc1	1.4	x	43.6	84.6	52.0	67.5
O=C(c1ccc(F)cc1)N(NC(=O)C(O)(c1ccccc1)c1ccccc1)c1ccccc1	-2.4	-0.227	65.9*	79.3	-89.2	81.8
C1CCC(c2nn3c(-c4n[nH]c5c4CCC5)nnc3s2)CC1	-1.9	x	38.2	64.2	x	70.7
O=C(NC(=S)Nc1ccccc1)c1cncc(C#Cc2ccccc2)c1	-6.6	0.0122	x	x	x	x
C=CCNC(=O)C1COc2ccccc2O1 (centres undefined)	7.6	x	x	x	x	x
COc1cccc(/C=N\NC(=O)C2C(=O)NCC2c2ccccc2)c1O (centres undefined)	2.7	x	95.6*	10.1	-20.0	16.8
Nc1ccc(N2CCN(c3cccc(Cl)c3)CC2)cc1	0.8	-0.864	89.3*	66.3	38.5	72.9
O=c1[nH]c(-c2ccccn2)nc(C(F)(F)F)c1Br	-5.0	-0.0221	96.7*	x	x	x
NS(=O)(=O)c1ccc(NC(=O)COC(=O)c2cnccn2)cc1	6.4	-0.546	-2.8	x	x	x
O=C(Nc1ccc(OC(F)F)cc1)Nc1cccc(C(F)(F)F)c1	0.1	x	-2.7	3.1*	-42.9	2.3*

Screening data as filed in PubChem.
